NPSR antag – neuropeptide S receptor (human) antagonism, cAMP; Q6W5P4; CHO-NPSR cells, cAMP TR-FRET, antagonist mode; Potency, µM (highest dose often 38.3 µM), without a hit: at the highest dose activity change, negative = inhibition, actives largely listed as inhibitors; 220,000 tested, 1% active; AID 1461; also: potency is read from the fitted curve at half-maximal effect; % is scaled to controls: 0 for no effect and ±100 for the full control effect; nearly all actives have a fitted effect of over 50% in size
Tau ThT inhib – blocks human tau fibril formation measured by thioflavin T; recombinant tau K18 P301L, heparin-induced fibrillization, ThT fluorescence; Potency, µM (series often up to 57.4 µM), inactives show top-dose activity, negative = inhibition, actives largely listed as inhibitors; 270,000 tested, 2.1% active; also: potency is read from the fitted curve at half-maximal effect; % is scaled to controls: 0 for no effect and ±100 for the full control effect; nearly all actives have a fitted effect of over 55% in size
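Heparin-induced fibrillization of the P301L-mutant K18 repeat-domain fragment of human tau was followed by ThT binding in quantitative high-throughput format.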
Tau fibril FP – blocks human tau fibril formation measured by polarization; P10636; K18 P301L tau heparin fibrillization, Alexa594 FP, 6 h; Potency, µM (titrated, usually from 57.7 µM), inactives show at the highest dose activity, negative = inhibition, most hits filed as inhibitors; 280,000 tested, 0.39% active; AID 1468; also: potency is read from the fitted curve at half-maximal effect; % is scaled to controls: 0 for no effect and ±100 for the full control effect; nearly all actives have a fitted effect of over 55% in size
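Recombinant K18 P301L […], labeled with Alexa 594 at 0.24 uM over 15 uM unlabeled; heparin inducer 20 uM final; 37 C, 6 hr; FP endpoint.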
ALDH1A1 inh – blocks purified human ALDH1A1 activity. 220,000 tested, 7.3% active. P00352. Purified ALDH1A1, NADH fluorescence, propionaldehyde substrate. Potency, µM (series often up to 75.3 µM), without a hit: at the top dose activity, negative = inhibition, most hits filed as inhibitors; active = well fitted inhibition curve with a large enough effect, not every such curve was filed as active; inconclusive = small, poorly fitted or top-dose-only effect, or another doubt; inactive = no such curve, though single readings can be large or run the other way;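 also: potency is read from the fitted curve at half-maximal effect; plate controls were no enzyme wells and a reference inhibitor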
Target sequence (P00352 whole entry, looked up): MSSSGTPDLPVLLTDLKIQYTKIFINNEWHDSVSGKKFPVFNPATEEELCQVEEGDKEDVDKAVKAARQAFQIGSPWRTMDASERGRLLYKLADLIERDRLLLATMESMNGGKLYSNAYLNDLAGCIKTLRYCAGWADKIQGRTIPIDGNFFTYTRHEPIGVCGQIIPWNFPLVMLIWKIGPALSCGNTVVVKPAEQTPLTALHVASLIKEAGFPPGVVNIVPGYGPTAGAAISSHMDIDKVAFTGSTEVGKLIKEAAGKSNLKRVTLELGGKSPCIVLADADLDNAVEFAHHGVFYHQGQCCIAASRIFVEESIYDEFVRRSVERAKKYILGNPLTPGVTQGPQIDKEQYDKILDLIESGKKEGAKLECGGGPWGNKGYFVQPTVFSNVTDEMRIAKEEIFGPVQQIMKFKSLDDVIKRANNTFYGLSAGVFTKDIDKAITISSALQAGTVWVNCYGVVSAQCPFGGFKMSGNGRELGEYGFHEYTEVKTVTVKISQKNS
HPGD inh – inhibitors of human 15-hydroxyprostaglandin dehydrogenase (HPGD) | 150,000 tested, 4.3% active | AID 894 | Potency, µM, for the others: top-dose activity change, negative = inhibition, hits mostly inhibitors | purified HPGD, NADH fluorescence kinetic, PGE2 substrate | P15428; active = well fitted inhibition curve with a large enough effect, not every such curve was filed as active; inconclusive = small, poorly fitted or top-dose-only effect, or another doubt; inactive = no such curve, though single readings can be large or run the other way; also: potency is read from the fitted curve at half-maximal effect; % is scaled to controls: 0 for no effect and ±100 for the full control effect
Target sequence (P15428 whole entry, looked up): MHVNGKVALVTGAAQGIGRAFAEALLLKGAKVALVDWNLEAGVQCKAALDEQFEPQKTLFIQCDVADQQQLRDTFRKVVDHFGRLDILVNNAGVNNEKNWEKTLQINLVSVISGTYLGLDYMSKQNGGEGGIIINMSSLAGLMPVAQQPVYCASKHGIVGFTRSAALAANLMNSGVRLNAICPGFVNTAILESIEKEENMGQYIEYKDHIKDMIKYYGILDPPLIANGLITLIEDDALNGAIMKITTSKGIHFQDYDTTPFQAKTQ
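NADH formation kinetics: reaction with 30 uM PGE2 and 1 mM NAD+ (final), 20 nM enzyme, Tris-HCl pH 8 with Tween 20, after 15 min compound preincubation at room temperature. Fluorescence change, last versus first of five reads.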
Tau fluor cs – counter-screen for tau fibril formation inhibitors; Potency, µM (highest dose often 57.7 µM), inactives show top-dose activity change, negative = decrease; 280,000 tested, 0.93% active; tau K18 P301L Alexa594 fluorescence, heparin fibrillization; also: potency is read from the fitted curve at half-maximal effect; % is scaled to controls: 0 for no effect and ±100 for the full control effect; nearly all actives have a fitted effect of over 55% in size
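Human tau K18 P301L (15 uM unlabeled, 0.24 uM Alexa 594-labeled) in 100 mM sodium acetate pH 7 with 20 uM heparin, 6 hr at 37 C. ThT 30 uM added, 1 hr ambient; Alexa 594 FP and total fluorescence read at 555/632 nm.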
Tau TEM fibril – Inhibits human tau fibrillization; shares compounds with Tau ThT inhib; recombinant tau K18 P301L fibrillization, TEM grading; stronger effect = higher value; fibril grade (0 = clumped fibrils, 4 = only tiny pieces) (concentration not given with the values); 45 tested, 70% active;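 active = compounds whose electron micrographs showed tau fibrils broken into shorter filaments or fragments, graded high on fibril breakup; inconclusive = micrographs gave an unclear fibril picture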
tau sediment – inhibitors of human tau fibrillization, sedimentation test | shares compounds with Tau ThT inhib | recombinant tau K18 P301L (four-repeat tau fragment), sedimentation SDS-PAGE densitometry | inhibition, % at 100 µM | 110 tested, 50% active | AID 1720; in the data active = inhibition above about 40%; inconclusive = no clear call, values can overlap the other calls; inactive = below about 18%
The depositor's hits bear a star; ? = inconclusive; · = no result given; [ ] = remark or other dose. Rows were chosen to be rich in hits. Some 9.5% of all compounds tested hit in one or more screens of this group. Unless noted, calls follow the shape of the dose curve; as a rule, active = well fitted curve in the direction sought with a large enough effect; inconclusive = small, poorly fitted or top-dose-only effect, or another doubt; inactive = no such curve, though single readings can be large; an effect the other way counts as inactive or inconclusive.

SMILES	NPSR antag	Tau ThT inhib	Tau fibril FP	ALDH1A1 inh	HPGD inh	Tau fluor cs	tau sediment	others
O=C(C/C=N\OCc1ccc([N+](=O)[O-])cc1)Nc1ccc(Br)cc1	-15%	-16%	?	?	·	?	·
Nc1ccc(-c2ccc3ccccc3n2)cc1	13%[46.1 µM]	?	13%	?	?	?	10
COCCCNC(=O)c1sc2nc(C)c(C(=O)Nc3ccc(C)cc3C)c(-c3ccc(Cl)cc3)c2c1N	·	?	8%	·	·	-19%	·
O=S(=O)(NC1c2cccc3cccc(c23)C1N1CCNCC1)c1ccccc1 (centres undefined)	-4%[46.1 µM]	-17%	2%	-9%	-8%	-3%	·
COc1cccc(C(=O)Nc2cccc(NC(=O)c3ccc(Cl)cc3Cl)c2)c1	·	-9%	?	·	·	?	·
Cc1cc(C(F)F)n2ncc(C(=O)N3CCC(C(N)=O)CC3)c2n1	7%[46.1 µM]	5%	-13%	-9%	-11%	-3%	·
O=C(O)CC1S/C(=N/N=C/c2ccc(-c3ccccc3[N+](=O)[O-])o2)NC1=O (centres undefined)	-5%[46.1 µM]	2.2µM*	?	8.9µM*	16µM*	-30%	58*	Tau TEM fibril=4*
NCCSCc1ccccc1Cl	·	·	·	-11%[13.5 µM]	-15%	·	·
Cc1ccc(-c2ccc(/C=N/N=C3/NC(=O)C(CC(=O)O)S3)o2)c([N+](=O)[O-])c1 (centres undefined)	-9%[46.1 µM]	10µM*	?	-4%	18µM*	-23%	?	Tau TEM fibril=?
O=C(O)C1C2C=CC(CC2)C1C(=O)O (centres undefined)	3%[46.1 µM]	-14%	0%	7%	-3%	-10%	·
O=C(O)/C=C/C(=O)Nc1nccs1	-19%	-12%	-8%	0%	·	-12%	·
Cc1nc(-c2ccc(Cl)cc2)sc1CCNC(=O)c1ccco1	·	?	-5%	·	·	-15%	·
CCCCCCCCCCCCCCCC(N)=O	·	-8%	6%	-4%	-3%	-8%	·
CCC(=O)c1ccc(N2CCCC2)c(F)c1	7%[46.1 µM]	?	1%	-4%	-22%	-6%	·
NS(=O)(=O)c1ccc(NC(=O)CCn2c(=O)oc3ccccc32)cc1	·	1%	-6%	·	·	-6%	·
COC(=O)c1c(NC(=O)CCCOc2ccc(C(C)(C)C)cc2)sc2c1C(C(=O)OC)CC2 (centres undefined)	·	8.9µM*	?	·	·	?	?	Tau TEM fibril=0
Cc1noc(-c2ccc(N3CCC(C)CC3)c([N+](=O)[O-])c2)n1	·	7%	-7%	·	·	-6%	·
O=S(=O)(c1ccc2nc(-c3ccco3)c(-c3ccco3)nc2c1)N1CCOCC1	?	4µM*	8.9µM*	?	?	4µM*[quencher]	58*	Tau TEM fibril=2*
CCOC(=O)c1nn(-c2ccccc2)c(=O)c2c(NC(=O)c3ccccc3)scc12	·	·	·	·	·	·	2
O=C(NCCCO)Nc1ccc2nc(-c3ccco3)c(-c3ccco3)nc2c1	2%[46.1 µM]	?	?	?	?	7.1µM*[quencher]	74*	Tau TEM fibril=4.5*
CN(C(=S)Nc1cccnc1)c1ccc(O)cc1	6%	2µM*	3.2µM*	14µM*	-8%	?	51*	Tau TEM fibril=2*
CCOC(=O)c1nn(-c2ccc(OC)cc2)c(=O)c2c(N)scc12	5%[46.1 µM]	8.9µM*	?	8.9µM*	-26%	?	66*	Tau TEM fibril=2*
Cc1cccc(-n2c(=O)c3c(n4cnnc24)-c2ccccc2CC32CCCCC2)c1	?	-14%	-4%	2%	-2%	-7%	·
CCOC(=O)c1nn(-c2ccc(C)c(C)c2)c(=O)c2c(N)scc12	-15%[46.1 µM]	-10%	-5%	-3%	·	-15%	?
Cc1ccc(SCc2cc(=O)n(C)[nH]2)cc1	-7%	2.2µM*	?	?	·	?	14
SMILES	NPSR antag	Tau ThT inhib	Tau fibril FP	ALDH1A1 inh	HPGD inh	Tau fluor cs	tau sediment	others
COc1ccc(CCNC(=O)C(=O)NCC(c2cccs2)S(=O)(=O)c2cccs2)cc1 (centres undefined)	·	-3%	-17%	·	·	-17%	·
COC(=O)NC(c1cccc(F)c1)[C@@]1(C(=O)OC)CCCC1=O (some centres undefined)	·	-7%[11.5 µM]	-1%[11.6 µM]	3%[13.5 µM]	·	4%[11.6 µM]	·
NC(=O)C1CCN(S(=O)(=O)c2ccc(N3CCCCS3(=O)=O)cc2)CC1	·	3%	3%	·	·	4%	·
CCCN1C(=O)/C(=C/c2c(NCCCOC(C)C)nc3c(C)cccn3c2=O)SC1=S	-8%[46.1 µM]	?	1%	10%	-4%	-12%	·
COc1ccc2c(c1)c(CC(=O)Nc1ccc(C(C)=O)cc1)c(C)n2C(=O)c1ccc(Cl)cc1	-58%	?	?	4%	-11%	?	12
CCOC(=O)c1sc(=S)n(-c2ccc(OC)cc2)c1N	26%	-8%	6%	·	·	-20%	·
COc1ccc(/C=C\c2onc(C)c2S(=O)(=O)N2CCC(C(=O)Nc3ccc(C)cc3C)CC2)cc1	·	-8%	?	·	·	-18%	·
CC(C)(C)c1ccc(NC(=O)N2CCN(c3ccc([N+](=O)[O-])cn3)CC2)cc1	41%	?	?	·	·	?	15
CCOC(=O)c1nn(-c2cccc(C(F)(F)F)c2)c(=O)c2c(N)scc12	·	·	·	·	·	·	41*
CCOC(=O)c1nn(-c2ccccc2)c(=O)c2c(N)sc(C)c12	·	·	·	·	·	·	4
Cc1ccc(N(C)S(=O)(=O)c2nnc(NC(=O)C3CCCCC3)s2)cc1	·	4%	?	·	·	-3%	12
COc1ccc2[nH]c(=O)c(CNc3ccccc3OC)cc2c1	-18%	7.9µM*	10µM*	·	·	?	61*	Tau TEM fibril=?
COc1ccccc1-c1nccc(-n2ccnc2)n1	·	-12%	-8%	11%	-7%	-2%	·
COc1ccc(NC(=O)CC2NCCNC2=O)c(OC)c1 (centres undefined)	·	-5%	-5%	·	·	-9%	·
Cc1ccc(NC(=O)N2CCN(c3ccccn3)CC2)cc1	-2%[46.1 µM]	?	1%	?	-23%	-3%	18
NC(=O)c1c(NC(=O)c2ccco2)sc2c1CCC2	-12%[46.1 µM]	?	-1%	?	?	-17%	·
O=C(Nc1nc2ccc(S(=O)(=O)N3CCCC3)cc2s1)c1ccc(F)cc1	·	16%	-15%	·	·	-7%	14
CN(C)c1nc(N)nc(CSc2nc3cc(Cl)ccc3o2)n1	-10%[46.1 µM]	-12%	-1%	3%	-11%	0%	·

Compound activity as filed in PubChem BioAssay.
